KDM5B inh – inhibitors of human KDM5B histone demethylase; Q9UGL1; KDM5B demethylase, FDH-coupled NADH fluorescence (FDH is formaldehyde dehydrogenase); AID 1347165; 2.6% of 220,000 active; Potency, µM (highest dose often 57.7 µM), usual class: inhibitors; active = well fitted inhibition curve with a large enough effect; also: 0% is about no effect; nearly all actives have a fitted effect of over 70% in size
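Inhibition is measured as reduced NADH fluorescence generation from FDH coupling to formaldehyde release. Truncated KDM5BΔAP at 200 nM final acts on H3K4me3 peptide (12.5 µM in substrate mix) in pH 7.5 HEPES buffer with Tween-20, 30 min, room temperature.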
* hit, by the source's call; i = inactive. The entries come from a sample that favours hits as a whole. Potency is read from the fitted curve at half-maximal effect.

SMILES	KDM5B inh
O=C(NCCc1ccc(F)cc1)c1cc(CN2CCOCC2)on1	i
Fc1ccccc1-c1nnc2sc(-c3ccc4ccccc4n3)nn12	i
O=C(C1CC1)N1CCC(Cc2nncn2-c2ccccc2)C1 (centres undefined)	i
COc1ccc(OCC(=O)Nc2ncc(-c3ccc(OC)nc3)c3c2OCC3)cc1	i
CCN(CC)c1cc(CCC(=O)NCc2cc(OC)ccc2OC)ccn1	14.1µM*
CC(=O)N1CCN(S(=O)(=O)c2cccc(C(=O)OCc3csc(-c4ccccc4)n3)c2)CC1	i
NC(=O)COc1cccc(C(=O)N2CCC3(CC2)OCCCC3O)c1 (centres undefined)	i
COc1ccc(Cn2c(C3CCN(C(=O)Cc4ccccc4OC)CC3)n[nH]c2=O)cc1	i
Cn1c(O)c(C2=Nc3ccccc3SC(c3cccc(O)c3)C2)c(=O)[nH]c1=O (centres undefined)	i
N#Cc1cc2c(=O)n(CCc3n[nH]c4c3CCCC4)ccc2[nH]c1=O	31.6µM*
CC(C)Cc1noc(CSc2cc(C(N)=O)c3ccccc3n2)n1	i
CN1Cc2cccn2CC1CNC(=O)c1ccccc1 (centres undefined)	28.2µM*
CC(=O)NC1CC2(CCN(C(=O)Cc3c(C)noc3C)CC2)Oc2ccccc21 (centres undefined)	i
CC(C)c1ccc(-n2ccc3nc(N4CCCC4)ncc3c2=O)cc1	i
O=C(CN1CCCC(c2nc3ccccc3o2)C1)NCC(F)(F)F (centres undefined)	i
COc1ccc(-c2cc(C(=O)NCCc3ccc(Cl)cc3)[nH]n2)cc1	i
Cc1ccc(SCCC(=O)NCCC(C)C)cc1	i
O=C(O)C[C@@H]1CCN(C(=O)COc2ccccc2)C[C@@H]1CCN1CCCCC1	i
C=CCNc1nc(-c2ccc3c(c2)C(C)C(=O)N3)cs1 (centres undefined)	i
O=C(NC1CCC(O)CC1)c1ccc2c(c1)-c1ccccc1C2 (centres undefined)	i
Cc1nc(Oc2ccccc2Cl)c2c3c(sc2n1)CCC3	i
COc1cc(-c2nc(-c3c(C)noc3C)cc3cc(C)oc23)ccn1	35.5µM*
O=S(=O)(Nc1nc2ccccc2nc1Nc1ccc(F)cc1)c1cccc2nsnc12	i
O=C1Nc2ccccc2CC12CN(Cc1c[nH]c3ccccc13)C2	i
O=C(NCCc1ccco1)C1CCN(c2ccc(C(F)(F)F)cn2)CC1	i
SMILES	KDM5B inh
COc1ccc2nc3n(c2c1)[C@@H](CNCc1ccccc1)COC3	i
O=C(c1ccccc1)N1CCC2(CC1)C(=NC1CCCC1)NC(=O)N2c1cc(F)cc(F)c1	i
CC(C)c1noc(CC2CCN(C(=O)c3ccccc3Cl)CC2)n1	i
Cn1cnc2c1c(=O)n(CC(=O)N1CC(C(=O)N3CCOCC3)Oc3ccccc31)c(=O)n2C (centres undefined)	i
CN(Cc1cccs1)C(=O)c1cc2ccccc2[nH]1	i
CNS(=O)(=O)c1cc(NS(=O)(=O)c2cccc(Br)c2)ccc1C	i
O=C(NCc1ccccc1)c1nc(-c2cccc3[nH]ccc23)no1	i
CC(=O)NNC(=S)Nc1ccc(C(C)C)cc1	i
CC(C)C(=O)N1CCOC[C@H](Oc2ccc(C(F)(F)F)cn2)C1	i
Cc1ccc2[nH]c(C(=O)N3CCC(=O)N(CC4CC4)C(C(C)C)C3)c(C)c2c1 (centres undefined)	i
CCCn1cc(-c2ccncc2)cc1C(=O)NCc1cccc(F)c1	25.1µM*
COc1cccc(CN2CC(Oc3ccccc3C(=O)NC3CC3)C2)n1	i
CN(Cc1ccccc1Br)c1ccc(S(N)(=O)=O)cn1	i
CCn1cc(S(=O)(=O)N2CCC3(CC2)CC(N(C)Cc2ccccc2)CCO3)cn1 (centres undefined)	i
Cc1cc2cc(C(=O)N3C[C@H]4CC=CC[C@H]4C3)ccc2o1	i
COc1cccc(C(=O)NC2CCN(c3nnc4ccccn34)CC2)c1	28.2µM*
COCCNC(=O)c1ccc2c(c1)N(C)C(CC(=O)Nc1ccccc1)CO2 (centres undefined)	31.6µM*
CC1CCN(C(=O)C2CCN(C(=O)Cc3c[nH]c4ccccc34)CC2)CC1	i
CN(Cc1ccc(C(=O)NCC(F)(F)F)cc1)C(=O)C1CCN(C(=O)C2CC2)CC1	i
C=CCc1c(C)nc(Nc2nc(C)c3ccccc3n2)[nH]c1=O	i
CCN1CCN(c2nc3ccccc3nc2C(C#N)S(=O)(=O)c2ccc(Cl)cc2)CC1 (centres undefined)	i
Cc1cc(C)n(-c2nc3c(c(=O)n(CC(=O)C(C)(C)C)c(=O)n3C)n2C)n1	i
Cc1nc2ccc(C(=O)NC(C(=O)O)c3c(C)n[nH]c3C)cc2[nH]1 (centres undefined)	i
O=S(=O)(c1cccc(C(F)(F)F)c1)N1CCC(n2cnnc2C2CC2)CC1	i
COc1nc2ccccc2nc1N1CCC(C(=O)Nc2ccc(C)c(Cl)c2)CC1	i
SMILES	KDM5B inh
CC(C)CCNc1nc2c(c(=O)n(C)c(=O)n2C)n1Cc1cccc(Cl)c1	i
Cc1cc(Nc2ccc(F)cc2C)n2nc(-c3ccco3)nc2n1	i
CC1CCN([C@@H]2[C@H](O)[C@H](CO)O[C@@H]2CNC(=O)c2ccc(F)c(Cl)c2)CC1	i
O=C(Cc1ccsc1)Nc1cnc(-c2ccccc2)nc1	i
CN(C)c1ccc(-c2nnnn2[C@H]2CO[C@H]3[C@@H]2OC[C@H]3OC(=O)Nc2cccc(C#N)c2)cc1	35.5µM*
Cc1ccc(NC(=O)CN2CCN(C(=O)CCc3ncc(-c4ccccc4)o3)CC2)cc1	i
CC(=O)Nc1ccc(CN2C[C@@H](F)[C@@H](OCc3nc4ccccc4n3C)C2)cc1	31.6µM*
O=C1CCN(S(=O)(=O)c2ccc3c(c2)CCC3)CCCC(C(=O)NCc2ccncc2)CCN1 (centres undefined)	i
Cc1ccc(NC(=O)C2CCN(c3ncnc4c3sc3ncccc34)CC2)cc1F	i
CN(C)C(=O)c1ccc2c(c1)N(C)C(CC(=O)NCC(C)(C)O)CO2 (centres undefined)	i
CN(C)C[C@@H]1CN(S(C)(=O)=O)C[C@H]1NC(=O)COc1ccc(Cl)cc1	i
COc1ccc(C(=O)N2CC[C@@H]3CN(S(C)(=O)=O)[C@@H]3C2)c(OC)n1	i
CCC1Oc2ccc(NC(=O)c3ccc(OC)c(OC)c3)cc2CN(Cc2ccc(Cl)cc2)C1=O (centres undefined)	28.2µM*
CCc1ccc(S(=O)(=O)N(C)CC2CCOC2)cc1 (centres undefined)	i
COc1ccc(NC(=O)Cn2c(=O)n(-c3cccc(C)c3)c(=O)c3c2cc(C)n3C)cc1OC	i
Cc1cccc(Nc2nc(-c3ccc([N+](=O)[O-])cc3)cs2)c1	i
CC(=O)N1CCN(C(=O)CSc2nnc(Nc3ccc(C)cc3C)s2)CC1	i
CC(C(=O)NCc1nnc2ccc(-c3ccccc3)nn12)c1ccccc1 (centres undefined)	28.2µM*
CCC(C)n1nnc2cc(S(=O)(=O)N3CCC(C(=O)NCc4ccc(OC)cc4)CC3)ccc21 (centres undefined)	i
O=C(NC1CCN(c2cc(-c3ccc(F)cc3)[nH]n2)CC1)c1ccccc1Cl	i
O=C(Nc1cccc(Cl)c1)N[C@H]1C[C@H]2C(=O)NC[C@@H](CCC(=O)N3CCC(O)CC3)N2C1	i
CCn1cc(CNC(=O)Nc2ccc(Cl)cc2)c(C)n1	i
O=C(NCC1(c2ccccc2)CCCC1)c1ccc(S(=O)(=O)N2CCOCC2)cc1	i
Cn1cnnc1-c1nn(C)c2c1CN(C(=O)c1nn(C)c3ccccc13)CC2	i
N#Cc1nc(-c2cccc3ccccc23)oc1NCc1ccc(F)cc1	i
O=C(c1n[nH]c2c1CCCC2)N1CCC(n2cc(-c3nc(-c4ccccc4)no3)nn2)CC1	i
O=C(Cc1c[nH]c2ncc(-c3ccc(F)cc3)cc12)N1CCOCC1	28.2µM*
COc1ccc(-c2ccc3ncc(Nc4ccc(CN5CCN(C)CC5)cc4)n3n2)cn1	i

From PubChem BioAssay
